Measured values published in PubChem BioAssay (NCATS).
Records with an inconclusive call do not appear. Active and inactive are the calls of the source. The call rests on the fitted dose curve; in most records, active means well fitted cell-killing curve with a large enough effect; inconclusive means small, poorly fitted or top-dose-only effect, or effect the other way; inactive means no such curve, though single readings can be large or run the other way.

Assay: Quantitative High-Throughput drug screen in 47 multiple myeloma cell lines against the NCATS MIPE library collection: PCM6_Riken cell viability assay (AID 1919870)
Details: CellTiter-Glo ATP, 48 h; series mostly up to 45.8 µM; viability (% of control): at the top concentration
How it was run: (§1)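 Myeloma cells (500/well) treated with MIPE 4.0 compounds for 48 h at 37 °C, 5% CO2. Viability read as ATP via CellTiter-Glo luminescence after 5 min at RT; DMSO-only wells = 100%, media-only = 0% viability.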
Further: nearly all actives have a fitted effect of over 30% in size.
Potency means the concentration at half of the fitted maximal effect.

| Structure (SMILES) | Potency | viability (% of control) |
| --- | --- | --- |
| CC1=C(O)C(=O)C=C2C1=CC=C1[C@@]2(C)CC[C@@]2(C)[C@@H]3C[C@](C)(C(=O)O)CC[C@]3(C)CC[C@]12C | 743 nM (active) |  |
| CCN1CCN(C(=O)Cc2ccc(Nc3ncc(F)c(Nc4ccc(C(=O)Nc5ccccc5Cl)cc4)n3)cc2)CC1 | 2960 nM (active) |  |
| O=S(=O)(F)Cc1ccccc1 | 2640 nM (active) |  |
| CC(C)[C@]12O[C@@H]1[C@@H]1O[C@]13[C@]1(O[C@H]1C[C@@H]1C4=C(CC[C@@]13C)C(=O)OC4)[C@H]2O |  | 5.21% (inactive) |
| O=c1[nH]c2ccccc2n1C1CCN(Cc2ccc(-c3[nH]c4cc5ncnc5cc4nc3-c3ccccc3)cc2)CC1 | 13200 nM (active) |  |
| CCCC[N+]1(C)[C@H]2CC(OC(=O)[C@H](CO)c3ccccc3)C[C@H]1[C@H]1O[C@H]12 (stereo partly specified) |  | 103% (inactive) |
| O=C(Nc1ccncc1)C(=O)c1cn(Cc2ccc(Cl)cc2)c2ccccc12 | 5.9 nM (active) |  |
| CSCC[C@@H](NC(=O)[C@@H](Cc1ccccc1)NC(=O)CNC(=O)CNC(=O)[C@@H](N)Cc1ccc(O)cc1)C(=O)O |  | 116% (inactive) |
| COCC1(CO)C(=O)C2CCN1CC2 (stereo unspecified) | 20900 nM (active) |  |
| c1ccc2c(CN3CCNCC3)cccc2c1 |  | 98.7% (inactive) |
| C=C[C@@H]1CN2CCC1C[C@H]2[C@H](O)c1ccnc2ccccc12 (stereo partly specified) | 14800 nM (active) |  |
| CCc1c(C(=O)C(N)=O)c2c(OCC(=O)O)cccc2n1Cc1ccccc1 |  | 124% (inactive) |
| C=CCON=C(C[C@H]1O[C@@H]2O[C@]3(C)CC[C@@H]4[C@H](C)CC[C@@H]([C@H]1C)[C@@]24OO3)[C@H]1O[C@@H]2O[C@]3(C)CC[C@H]4[C@H](C)CC[C@@H]([C@@H]1C)[C@@]24OO3 | 526 nM (active) |  |
| COc1ccc2c(c[n+](C)c3c4cc5c(cc4ccc23)OCO5)c1OC | 7430 nM (active) |  |
| COc1cccc2c1[C@]13CCN(CC4CC4)[C@H](C2)[C@]1(OC)CCC(=O)C3 |  | 100% (inactive) |
| Cc1[nH]nc2ccc(-c3cncc(OC[C@@H](N)Cc4c[nH]c5ccccc45)c3)cc12 | 264 nM (active) |  |
| CC(C)(O)C=CC(=O)[C@](C)(O)[C@H]1[C@H](O)C[C@]2(C)[C@@H]3CC=C4[C@@H](C=C(O)C(=O)C4(C)C)[C@]3(C)C(=O)C[C@@]12C | 29.6 nM (active) |  |
| CC[C@@H]1[C@@H](C)O[C@@](O)([C@@H](C)[C@H](O)[C@H](C)[C@H]2OC(=O)C=CC=C[C@@H](C)[C@@H]([C@@H](C)[C@@H](O)[C@H](C)[C@@]3(O)C[C@H](O[C@H]4C[C@H](O)[C@H](O)[C@H](C)O4)[C@H](CC)[C@@H](C)O3)OC(=O)C=CC=C[C@@H]2C)C[C@H]1O[C@H]1C[C@H](O)[C@H](O)[C@H](C)O1 | 743 nM (active) |  |
| CC[C@@]1(O)C(=O)OCc2c1cc1n(c2=O)Cc2cc3ccccc3nc2-1 | 372 nM (active) |  |
| CN1CCN(c2ccc([N+](=O)[O-])c3no[n+]([O-])c23)CC1 | 5900 nM (active) |  |
| C[C@@H]1O[C@@H](O[C@@H]2C=C3CC[C@@H]4[C@@H](CC[C@]5(C)[C@H](c6ccc(=O)oc6)CC[C@@]45O)[C@@]3(C)CC2)[C@H](O)[C@H](O)[C@H]1O | 9.3 nM (active) |  |
| CC=C(C)C(=O)O[C@H]1C(C)=C2[C@@H]3OC(=O)[C@@](C)(O)[C@@]3(O)[C@@H](OC(=O)CCC)C[C@](C)(OC(C)=O)[C@@H]2[C@@H]1OC(=O)CCCCCCC | 11800 nM (active) |  |

Assay: Quantitative High-Throughput drug screen in 47 multiple myeloma cell lines against the NCATS MIPE library collection: RPMI8226_ATCC cell viability assay (AID 1919871)
Details: RPMI8226 myeloma viability, CellTiter-Glo ATP luminescence, 48 h; series mostly up to 45.8 µM; viability (% of control): at the top concentration
How it was run: as §1

| Structure (SMILES) | Potency | viability (% of control) |
| --- | --- | --- |
| C[C@H]([C@H](O)CCC(C)(C)O)[C@H]1CC[C@@]2(O)C3=CC(=O)[C@@H]4C[C@@H](O)[C@@H](O)C[C@]4(C)[C@@H]3CC[C@]12C | 20900 nM (active) |  |
| C1=C2CCCN[C@H]2[C@@H]2C[C@H]1[C@@H]1CCCCN1C2 |  | 97.1% (inactive) |
| CC(=Cc1csc(C)n1)[C@@H]1C[C@H]2O[C@@H]2CCC[C@H](C)[C@@H](O)[C@@H](C)C(=O)C(C)(C)[C@@H](O)CC(=O)O1 |  | 61.6% (inactive) |
| Clc1ccccc1C(c1ccccc1)(c1ccccc1)n1cccn1 | 20900 nM (active) |  |
| CO[C@H]1CCC(O[C@H]2C[C@H]([C@]3(C)CC[C@]4(C[C@H](O)[C@@H](C)[C@@H]([C@@H](C)C=C(C)C(=O)[C@H](C)C[C@H](C)C(=O)O)O4)O3)O[C@]3(O[C@@H]([C@H]4O[C@@](O)(CO)[C@H](C)C[C@H]4C)C[C@H]3C)[C@H]2C)O[C@H]1C (stereo partly specified) | 935 nM (active) |  |
| O=c1[nH]c2ccc(Cl)cc2c(N[C@@H]2CN3CCC2CC3)c1-c1nc2ccccc2[nH]1 | 5900 nM (active) |  |
| CC(C)(C)[C@]1(O)C[C@@H]2OC(=O)C[C@@]23C(=O)O[C@@H]2OC(=O)[C@H](O)C213 (stereo partly specified) |  | 89.2% (inactive) |
| COc1ccc(N(C(=O)Oc2c(C)cccc2C)c2ccnc(Nc3ccc(N4CCN(C)CC4)cc3)n2)c(OC)c1 | 4180 nM (active) |  |
| C[C@]12COC(=O)C[C@@H]1CC[C@@H]1[C@H]2CC[C@@]2(C)[C@H]1CC[C@]2(C)O |  | 124% (inactive) |
| CC1=C(O)C(=O)C=C2C1=CC=C1[C@@]2(C)CC[C@@]2(C)[C@@H]3C[C@](C)(C(=O)O)CC[C@]3(C)CC[C@]12C | 1180 nM (active) |  |
| CCN1CCN(C(=O)Cc2ccc(Nc3ncc(F)c(Nc4ccc(C(=O)Nc5ccccc5Cl)cc4)n3)cc2)CC1 | 18700 nM (active) |  |
| O=S(=O)(F)Cc1ccccc1 |  | 137% (inactive) |
| CC(C)[C@]12O[C@@H]1[C@@H]1O[C@]13[C@]1(O[C@H]1C[C@@H]1C4=C(CC[C@@]13C)C(=O)OC4)[C@H]2O |  | 5.05% (inactive) |
| O=c1[nH]c2ccccc2n1C1CCN(Cc2ccc(-c3[nH]c4cc5ncnc5cc4nc3-c3ccccc3)cc2)CC1 | 13200 nM (active) |  |
| CCCC[N+]1(C)[C@H]2CC(OC(=O)[C@H](CO)c3ccccc3)C[C@H]1[C@H]1O[C@H]12 (stereo partly specified) |  | 96.6% (inactive) |
| O=C(Nc1ccncc1)C(=O)c1cn(Cc2ccc(Cl)cc2)c2ccccc12 | 418 nM (active) |  |
| COCC1(CO)C(=O)C2CCN1CC2 (stereo unspecified) | 20900 nM (active) |  |
| c1ccc2c(CN3CCNCC3)cccc2c1 |  | 105% (inactive) |
| C=C[C@@H]1CN2CCC1C[C@H]2[C@H](O)c1ccnc2ccccc12 (stereo partly specified) | 18700 nM (active) |  |
| CCc1c(C(=O)C(N)=O)c2c(OCC(=O)O)cccc2n1Cc1ccccc1 |  | 116% (inactive) |
| C=CCON=C(C[C@H]1O[C@@H]2O[C@]3(C)CC[C@@H]4[C@H](C)CC[C@@H]([C@H]1C)[C@@]24OO3)[C@H]1O[C@@H]2O[C@]3(C)CC[C@H]4[C@H](C)CC[C@@H]([C@@H]1C)[C@@]24OO3 | 235 nM (active) |  |
| COc1ccc2c(c[n+](C)c3c4cc5c(cc4ccc23)OCO5)c1OC | 8330 nM (active) |  |
| Cc1[nH]nc2ccc(-c3cncc(OC[C@@H](N)Cc4c[nH]c5ccccc45)c3)cc12 | 3320 nM (active) |  |
| CC(C)(O)C=CC(=O)[C@](C)(O)[C@H]1[C@H](O)C[C@]2(C)[C@@H]3CC=C4[C@@H](C=C(O)C(=O)C4(C)C)[C@]3(C)C(=O)C[C@@]12C | 52.6 nM (active) |  |
| CC[C@@H]1[C@@H](C)O[C@@](O)([C@@H](C)[C@H](O)[C@H](C)[C@H]2OC(=O)C=CC=C[C@@H](C)[C@@H]([C@@H](C)[C@@H](O)[C@H](C)[C@@]3(O)C[C@H](O[C@H]4C[C@H](O)[C@H](O)[C@H](C)O4)[C@H](CC)[C@@H](C)O3)OC(=O)C=CC=C[C@@H]2C)C[C@H]1O[C@H]1C[C@H](O)[C@H](O)[C@H](C)O1 | 372 nM (active) |  |
| CC[C@@]1(O)C(=O)OCc2c1cc1n(c2=O)Cc2cc3ccccc3nc2-1 | 743 nM (active) |  |
| CCNC(=O)C[C@@H]1N=C(c2ccc(Cl)cc2)c2cc(OC)ccc2-n2c(C)nnc21 | 1180 nM (active) |  |
| C[C@@H]1O[C@@H](O[C@@H]2C=C3CC[C@@H]4[C@@H](CC[C@]5(C)[C@H](c6ccc(=O)oc6)CC[C@@]45O)[C@@]3(C)CC2)[C@H](O)[C@H](O)[C@H]1O | 23.5 nM (active) |  |
| CC=C(C)C(=O)O[C@H]1C(C)=C2[C@@H]3OC(=O)[C@@](C)(O)[C@@]3(O)[C@@H](OC(=O)CCC)C[C@](C)(OC(C)=O)[C@@H]2[C@@H]1OC(=O)CCCCCCC | 74.3 nM (active) |  |
